Our source for the growth inhibition values is PubChem BioAssay (NCI).

The panel holds about 79,000 compounds, 15% with a hit somewhere; the sample as a whole holds those more often. A number with no mark means an inactive call. The source made the active and inactive calls. Rule as the data show it: active = growth inhibition above about 70%; inactive = the rest.

A short description of experiment [1]: NCI Yeast Anticancer Drug Screen. Data for the rad50 strain (AID 155).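 Also: 0% = growth of vehicle-only cultures of the same strain.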 To be noted: S. cerevisiae rad50 strain growth inhibition, hits give high values. In short, it runs like this:
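A DNA repair-deficient yeast mutant serves as the test organism; compound-induced growth inhibition is calculated against vehicle-treated cells.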

Experiment [2] can be described thus: NCI Yeast Anticancer Drug Screen. Data for the mec2-1 strain (AID 157). The conditions noted are these: S. cerevisiae mec2-1 strain, hits give high values. Summed up: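 Strain: mec2-1 (DNA repair/cell cycle alteration). Compound exposure, then growth measured; inhibition expressed relative to vehicle.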
A short description of experiment [3]: NCI Yeast Anticancer Drug Screen. Data for the sgs1 mgt1 strain (AID 161).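 Also: 0% = growth of cultures given vehicle only.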 To be noted: S. cerevisiae sgs1 mgt1 strain, hits give high values. Summed up:
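Mutant yeast exposed to compound; growth scored against vehicle-only wells.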

Experiment [4] is described as follows: NCI Yeast Anticancer Drug Screen. Data for the cln2 rad14 strain (AID 165).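 Also: 0% = growth equal to vehicle treated cultures.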 The conditions noted are these: S. cerevisiae cln2 rad14 strain, hits give high values. In short, it runs like this:
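Compounds are applied to the cln2 rad14 yeast strain, and growth is then compared with that of vehicle-treated cultures to give inhibition.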

Experiment [5] in a line: NCI Yeast Anticancer Drug Screen. Data for the bub3 strain (AID 167). To be noted: S. cerevisiae bub3 mutant strain, hits give high values. In short, it runs like this: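 Inhibition values come from growth of compound-treated mutant yeast normalised to vehicle-treated controls.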
Experiment [6] in a line: NCI Yeast Anticancer Drug Screen. Data for the mlh1 rad18 strain (AID 175). The conditions noted are these: S. cerevisiae mlh1 rad18 strain growth inhibition, hits give high values. In short, it runs like this:
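Read-out is yeast growth inhibition, calculated against vehicle-only controls. The compound was applied to a strain engineered with DNA damage repair alterations.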

[7] abbreviates: at 5.0 µM (retest, dose inferred, filed as 0.5).
The mark [8] stands for this setting: at 50.0 µM (retest, dose inferred, filed as 5.0).

For `CN1c2ccccc2C(C)(C)C12C=Cc1cc(O)ccc1O2` (configuration not stated), the growth inhibition was 20% in experiment [1] (setting [7]); 31% in experiment [1] (setting [8]); 70.8% (active) in experiment [1] (at 50.0 µM); 9% in experiment [2] (setting [7]); 10% in experiment [2] (setting [8]); 47.6% in experiment [2] (at 50.0 µM). Further, the growth inhibition is 8% in experiment [3] (setting [7]); 38% in experiment [3] (setting [8]); 61.9% in experiment [3] (at 50.0 µM); 14% in experiment [4] (setting [7]); 23% in experiment [4] (setting [8]); 35.6% in experiment [4] (at 50.0 µM). The growth inhibition in experiment [5] (setting [7]) was -4%; in experiment [5] (setting [8]), 51%; in experiment [5] (at 50.0 µM), 52.4%; in experiment [6] (setting [7]), -15%; in experiment [6] (setting [8]), 33%; in experiment [6] (at 50.0 µM) it was 54.1%.

Take `CCCCCCCCCCCCOC(=O)C[n+]1cccc(C(=O)Nc2ccc(Cl)cc2)c1`: the growth inhibition is 76% (active) in experiment [1] (setting [7]); 98% (active) in experiment [1] (setting [8]); 98.8% (active) in experiment [1] (at 50.0 µM); 56% in experiment [2] (setting [7]); 99% (active) in experiment [2] (setting [8]); 99.2% (active) in experiment [2] (at 50.0 µM). In addition, the growth inhibition is 60% in experiment [3] (setting [7]); 98% (active) in experiment [3] (setting [8]); 99% (active) in experiment [3] (at 50.0 µM); 53% in experiment [4] (setting [7]); 99% (active) in experiment [4] (setting [8]); 100% (active) in experiment [4] (at 50.0 µM). The growth inhibition is 85% (active) in experiment [5] (setting [7]); 99% (active) in experiment [5] (setting [8]); 98.8% (active) in experiment [5] (at 50.0 µM); 88% (active) in experiment [6] (setting [7]); 99% (active) in experiment [6] (setting [8]); 98.4% (active) in experiment [6] (at 50.0 µM).

On to `c1cc[c]([Sn]([NH]c2ncnc3[nH]cnc23)([NH]c2ncnc3[nH]cnc23)[c]2ccccc2)cc1`, for which the growth inhibition in experiment [1] (setting [7]) is -10%; in experiment [1] (setting [8]), 93% (active); in experiment [1] (at 50.0 µM), 71% (active); in experiment [2] (setting [7]), -6%; in experiment [2] (setting [8]), 95% (active); in experiment [2] (at 50.0 µM) it was 47.6%. The growth inhibition in experiment [3] (setting [7]) is 2%; in experiment [3] (setting [8]) it was 96% (active); in experiment [3] (at 50.0 µM), 58.3%; in experiment [4] (setting [7]), -2%; in experiment [4] (setting [8]) it was 73% (active); in experiment [4] (at 50.0 µM), 29.4%. The growth inhibition in experiment [5] (setting [7]) was -4%; in experiment [5] (setting [8]), 95% (active); in experiment [5] (at 50.0 µM), 57.4%; in experiment [6] (setting [7]), -7%; in experiment [6] (setting [8]) it was 94% (active); in experiment [6] (at 50.0 µM), 89.2% (active).

As to `O=C1C=CC(=O)C(Sc2ccccc2)=C1`, the growth inhibition in experiment [1] (setting [7]) is -3%; in experiment [1] (setting [8]), 98% (active); in experiment [1] (at 50.0 µM), 96.8% (active); in experiment [2] (setting [7]), 7%; in experiment [2] (setting [8]) it was 99% (active); in experiment [2] (at 50.0 µM), 98.9% (active). For the same molecule, the growth inhibition in experiment [3] (setting [7]) was -4%; in experiment [3] (setting [8]) it was 98% (active); in experiment [3] (at 50.0 µM) it was 89.5% (active); in experiment [4] (setting [7]), -14%; in experiment [4] (setting [8]), 93% (active); in experiment [4] (at 50.0 µM) it was 93.3% (active). In addition, the growth inhibition in experiment [5] (setting [7]) was -10%; in experiment [5] (setting [8]) it was 99% (active); in experiment [5] (at 50.0 µM), 94.1% (active); in experiment [6] (setting [7]), 24%; in experiment [6] (setting [8]), 98% (active); in experiment [6] (at 50.0 µM) it was 95.3% (active).

As for `NC(N)=N/N=C/c1ccc([N+](=O)[O-])o1`, the growth inhibition in experiment [1] (setting [7]) is 11%; in experiment [1] (setting [8]), 22%; in experiment [1] (at 50.0 µM), 66%; in experiment [2] (setting [7]) it was 4%; in experiment [2] (setting [8]), 13%; in experiment [2] (at 50.0 µM), 49%. Moreover, the growth inhibition is 3% in experiment [3] (setting [7]); 16% in experiment [3] (setting [8]); 70.2% (active) in experiment [3] (at 50.0 µM); 3% in experiment [4] (setting [7]); 7% in experiment [4] (setting [8]); 25.2% in experiment [4] (at 50.0 µM). Also, the growth inhibition is 6% in experiment [5] (setting [7]); 39% in experiment [5] (setting [8]); 28.7% in experiment [5] (at 50.0 µM); 10% in experiment [6] (setting [7]); 23% in experiment [6] (setting [8]); 61.4% in experiment [6] (at 50.0 µM).

Regarding `CCCOc1ccc(-c2nc(-c3ccc(N=Cc4ccc(N(CCOS(C)(=O)=O)CCOS(C)(=O)=O)cc4C)cc3)cs2)cc1`, the growth inhibition in experiment [1] (setting [7]) was 13%; in experiment [1] (setting [8]) it was 82% (active); in experiment [1] (at 50.0 µM), 84.7% (active); in experiment [2] (setting [7]) it was 7%; in experiment [2] (setting [8]), 83% (active); in experiment [2] (at 50.0 µM) it was 76.8% (active). For the same molecule, the growth inhibition in experiment [3] (setting [7]) was 8%; in experiment [3] (setting [8]) it was 89% (active); in experiment [3] (at 50.0 µM), 46.5%; in experiment [4] (setting [7]), 7%; in experiment [4] (setting [8]), 53%; in experiment [4] (at 50.0 µM) it was 24.6%. Also, the growth inhibition in experiment [5] (setting [7]) was -3%; in experiment [5] (setting [8]) it was 2%; in experiment [5] (at 50.0 µM), 37%; in experiment [6] (setting [7]), 50%; in experiment [6] (setting [8]) it was 95% (active); in experiment [6] (at 50.0 µM) it was 92.4% (active).

In the case of `O=C(c1ccccc1)C1OC1c1ccccc1Cl` (configuration not stated), the growth inhibition was 1% in experiment [1] (setting [7]); 40% in experiment [1] (setting [8]); -13.7% in experiment [1] (at 50.0 µM); -4% in experiment [2] (setting [7]); 21% in experiment [2] (setting [8]); -4.4% in experiment [2] (at 50.0 µM). Moreover, the growth inhibition in experiment [3] (setting [7]) was 7%; in experiment [3] (setting [8]) it was 54%; in experiment [3] (at 50.0 µM) it was -12.7%; in experiment [4] (setting [7]), 4%; in experiment [4] (setting [8]), 23%; in experiment [4] (at 50.0 µM), -52.2%. The growth inhibition in experiment [5] (setting [7]) is 3%; in experiment [5] (setting [8]), 61%; in experiment [5] (at 50.0 µM), -3.7%; in experiment [6] (setting [7]) it was 12%; in experiment [6] (setting [8]) it was 78% (active); in experiment [6] (at 50.0 µM), -9%.

Consider `Clc1ccc(/C=C\c2ccncc2)cc1`, for which the growth inhibition in experiment [1] (setting [7]) was 3%; in experiment [1] (setting [8]) it was 58%; in experiment [1] (at 50.0 µM), 48.2%; in experiment [2] (setting [7]), 4%; in experiment [2] (setting [8]), 51%; in experiment [2] (at 50.0 µM), 44.9%. Further, the growth inhibition is 4% in experiment [3] (setting [7]); 59% in experiment [3] (setting [8]); 29.1% in experiment [3] (at 50.0 µM); 1% in experiment [4] (setting [7]); 7% in experiment [4] (setting [8]); 29.7% in experiment [4] (at 50.0 µM). The growth inhibition in experiment [5] (setting [7]) is 4%; in experiment [5] (setting [8]), 39%; in experiment [5] (at 50.0 µM) it was 30%; in experiment [6] (setting [7]) it was -1%; in experiment [6] (setting [8]), 32%; in experiment [6] (at 50.0 µM), 62%.

Regarding `Cc1c(NC(=O)C(=O)N=NC(=O)c2ccncc2)c(O)c2ccccc2c1O`, the growth inhibition in experiment [1] (setting [7]) is -15%; in experiment [1] (setting [8]) it was 91% (active); in experiment [1] (at 50.0 µM), 91% (active); in experiment [2] (setting [7]) it was -31%; in experiment [2] (setting [8]), 90% (active); in experiment [2] (at 50.0 µM) it was 93.5% (active). Moreover, the growth inhibition is -5% in experiment [3] (setting [7]); 69% in experiment [3] (setting [8]); 91.9% (active) in experiment [3] (at 50.0 µM); -24% in experiment [4] (setting [7]); 82% (active) in experiment [4] (setting [8]); 90.4% (active) in experiment [4] (at 50.0 µM). Moreover, the growth inhibition in experiment [5] (setting [7]) was 1%; in experiment [5] (setting [8]), 96% (active); in experiment [5] (at 50.0 µM), 91% (active); in experiment [6] (setting [7]), -6%; in experiment [6] (setting [8]), 93% (active); in experiment [6] (at 50.0 µM) it was 91.3% (active).
